These results are taken from PubChem BioAssay (NCATS).

Unmarked numbers belong to inactive results. Records with an inconclusive call do not appear. Activity calls are given as the source filed them. Unless noted, calls come from the whole dose curve; as a rule, active = well fitted curve in the direction sought with a large enough effect; inconclusive = small, poorly fitted or top-dose-only effect, or another doubt; inactive = no such curve, though single readings can be large; an effect the other way counts as inactive or inconclusive.

The target of assay [1] is Peroxisome proliferator-activated receptor gamma (Homo sapiens) (UniProt P37231). Nature of the assay: qHTS assay for small molecule agonists of peroxisome proliferator-activated receptor gamma signaling (AID 588536; active = well fitted curve in the direction sought with a large enough effect in the signal ratio, with a control signal flat, not every such curve was filed as active; the % refers to the signal ratio). In short, it runs like this:
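Beta-lactamase reporter read-out: CCF4 fluorescence (ex 405, em 460/530 nm) after 2 h at RT. HEK293 GeneBLAzer cells were treated for 16 h at 37 C. Hill fits gave EC50 and efficacy versus 2 uM rosiglitazone (100%) and DMSO (0%).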
Background: In qHTS, concentration-response curves come from the screen itself.

Assay [2] deals with DNA dC->dU-editing enzyme APOBEC-3G (Homo sapiens) (UniProt Q9HC16). Nature of the assay: qHTS for inhibitors of Vif-A3G interactions: Validation (AID 588379). In short, it runs like this: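 Yellow fluorescence (Ex 488, Em 500-530) of Vif-coexpressing HeLa A3G-eYFP cells, scanned by Acumen cytometer, reports blocked A3G degradation. Cells plated at 700/well overnight at 37 deg C before compound addition, then a further overnight compound incubation at 37 deg C.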
Sequence of DNA dC->dU-editing enzyme APOBEC-3G (Homo sapiens) (Q9HC16 whole entry, looked up): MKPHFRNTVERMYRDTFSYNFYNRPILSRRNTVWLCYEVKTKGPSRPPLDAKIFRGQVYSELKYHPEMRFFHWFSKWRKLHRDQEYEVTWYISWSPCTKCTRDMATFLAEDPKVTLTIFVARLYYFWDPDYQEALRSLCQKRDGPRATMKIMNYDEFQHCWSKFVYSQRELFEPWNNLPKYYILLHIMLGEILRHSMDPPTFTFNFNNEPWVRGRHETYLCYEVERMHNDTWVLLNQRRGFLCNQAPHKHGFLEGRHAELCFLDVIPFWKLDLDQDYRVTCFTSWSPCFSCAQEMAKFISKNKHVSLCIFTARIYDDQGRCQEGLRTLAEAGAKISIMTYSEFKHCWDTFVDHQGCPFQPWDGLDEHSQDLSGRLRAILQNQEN

Assay [3] addresses Glucocorticoid receptor (Homo sapiens) (UniProt P04150). Put plainly: GR-EFC Redistribution (AID 451; calls by dose curve; note: potency is the fitted concentration of half-maximal effect). The following applies: CHO-K1 GR-EFC translocation, beta-gal luminescence, 2 h. In short, it runs like this: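 Translocation of GR-ED fusion to nuclear EA restores b-gal, read by luminescence after 1 h room-temperature detection. Engineered CHO-K1 biosensor cells, 1,000/well, exposed 2 h at 37 C to titrations up to 46 uM final.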

The test system of assay [4] is 3D7. Put plainly: qHTS profiling for inhibitors of Plasmodium falciparum proliferation (AID 504749). Note: nearly all actives have a fitted effect of over 60% in size. The following applies: P. falciparum in erythrocytes, SYBR Green DNA, 72 h; series mostly up to 28.7 µM. In short, it runs like this: (§1)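 SYBR Green fluorescence of parasite DNA, read after lysis and overnight dark incubation, measured growth over 72 h in erythrocyte culture at 0.3% parasitemia and 2.5% hematocrit. Data normalised to DMSO and 0.29 uM artemisinin, with plate-drift correction.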

Assay [5] relates to AS120. Described as above. The following applies: P. falciparum in erythrocytes, SYBR Green DNA, 72 h; series mostly up to 28.7 µM. An outline of the steps: as §1
The test system of assay [6] is ATS189. The assay is described as above. The following applies: P. falciparum in erythrocytes, SYBR Green DNA, 72 h; series mostly up to 28.7 µM. An outline of the steps: as §1
Assay [7] relates to CP185. The description is as above. The following applies: P. falciparum in erythrocytes, SYBR Green DNA, 72 h; series mostly up to 28.7 µM. In short, it runs like this:
as §1

Assay [8] has as its system CP191. The assay is described as above. The following applies: P. falciparum in erythrocytes, SYBR Green DNA, 72 h; series mostly up to 28.7 µM. In short, it runs like this: as §1
Assay [9] has as its system CP194. The assay is described as above. The following applies: P. falciparum in erythrocytes, SYBR Green DNA, 72 h; series mostly up to 28.7 µM. An outline of the steps: as §1
The subject of assay [10] is CP247. Described as above. The following applies: P. falciparum in erythrocytes, SYBR Green DNA, 72 h; series mostly up to 28.7 µM. In short, it runs like this: as §1
Assay [11] has as its system CP286. The description is as above. The following applies: P. falciparum in erythrocytes, SYBR Green DNA, 72 h; series mostly up to 28.7 µM. An outline of the steps:
as §1

The subject of assay [12] is CP291. The description is as above. The following applies: P. falciparum in erythrocytes, SYBR Green DNA, 72 h; series mostly up to 28.7 µM. In short, it runs like this: as §1
The test system of assay [13] is DFO2036. Described as above. The following applies: P. falciparum in erythrocytes, SYBR Green DNA, 72 h; series mostly up to 28.7 µM. An outline of the steps: as §1
Assay [14] deals with DIV30. The assay is described as above. The following applies: P. falciparum in erythrocytes, SYBR Green DNA, 72 h; series mostly up to 28.7 µM. An outline of the steps:
as §1

Assay [15] deals with P94_40. The assay is described as above. The following applies: P. falciparum in erythrocytes, SYBR Green DNA, 72 h; series mostly up to 28.7 µM. An outline of the steps:
as §1

The subject of assay [16] is TAB109. Described as above. The following applies: P. falciparum in erythrocytes, SYBR Green DNA, 72 h; series mostly up to 28.7 µM. In short, it runs like this:
as §1

Assay [17] deals with TAB113. Described as above. The following applies: P. falciparum in erythrocytes, SYBR Green DNA, 72 h; series mostly up to 28.7 µM. An outline of the steps: as §1
In assay [18] the target is Guanine nucleotide-binding protein G(i) subunit alpha-1 (Homo sapiens) (UniProt P63096). Put plainly: qHTS Assay for Inhibitors of RGS12 GoLoco Motif Activity (Green Fluorophore) (AID 879).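 Note: negative values mean loss of peptide binding seen as reduced polarization.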 In short, it runs like this:
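A drop in FITC polarization marked displacement of the FITC-tagged RGS12 GoLoco peptide (10 nM) from Gαi1 (50 nM). Compounds were incubated 10 min at room temperature in Tris pH 7.5 buffer containing 150 mM NaCl, 0.1 mM GDP and 0.05% NP40; unlabeled peptide titration served as control.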

Assay [19] in a line: qHTS Assay for Identification of Small Molecule Antagonists for NFkB Signaling Pathway (AID 895; active = well fitted inhibition curve with a large enough effect in the signal ratio, with a control signal flat, not every such curve was filed as active; the % refers to the signal ratio; note: potency is the fitted concentration of half-maximal effect). In short, it runs like this: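 Beta-lactamase reporter read-out (460 and 530 nm emission ratio, 405 nm excitation, 2 hrs substrate loading RT) after 5 hr stimulation with 10 pM TNF alpha in compound-treated NFkB-bla ME-180 cells in low-serum medium.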
A short description of assay [20]: qHTS Assay for Identification of Small Molecule Antagonists for Thrombopoietin (TPO) Signaling Pathway (AID 918). Note: potency is the fitted concentration of half-maximal effect; nearly all actives have a fitted effect of over 60% in size. The following applies: TPO-dependent cell signaling reporter, antagonist mode. In short, it runs like this:
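Inhibitors of TPO signaling are sought by stimulating IL-3-starved murine Ba/F3 cells (human TPO receptor, Glycoprotein IIb-driven luciferase) with TPO at its EC50 of 26 pM alongside compound. After 24 hrs at 37 C, reporter luminescence is measured.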

Sequence of Guanine nucleotide-binding protein G(i) subunit alpha-1 (Homo sapiens) (P63096 whole entry, looked up): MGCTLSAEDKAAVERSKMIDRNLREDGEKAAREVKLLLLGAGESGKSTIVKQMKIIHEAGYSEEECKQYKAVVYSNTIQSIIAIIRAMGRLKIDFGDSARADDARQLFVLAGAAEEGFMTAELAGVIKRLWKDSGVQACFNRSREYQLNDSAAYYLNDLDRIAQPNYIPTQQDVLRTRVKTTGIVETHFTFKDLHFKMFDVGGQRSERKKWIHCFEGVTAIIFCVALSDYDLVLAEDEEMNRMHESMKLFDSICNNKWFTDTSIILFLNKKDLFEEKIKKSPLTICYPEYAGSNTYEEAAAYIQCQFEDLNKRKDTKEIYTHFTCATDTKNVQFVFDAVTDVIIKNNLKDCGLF
Sequence of Glucocorticoid receptor (Homo sapiens) (P04150 whole entry, looked up, the tested form may be a part): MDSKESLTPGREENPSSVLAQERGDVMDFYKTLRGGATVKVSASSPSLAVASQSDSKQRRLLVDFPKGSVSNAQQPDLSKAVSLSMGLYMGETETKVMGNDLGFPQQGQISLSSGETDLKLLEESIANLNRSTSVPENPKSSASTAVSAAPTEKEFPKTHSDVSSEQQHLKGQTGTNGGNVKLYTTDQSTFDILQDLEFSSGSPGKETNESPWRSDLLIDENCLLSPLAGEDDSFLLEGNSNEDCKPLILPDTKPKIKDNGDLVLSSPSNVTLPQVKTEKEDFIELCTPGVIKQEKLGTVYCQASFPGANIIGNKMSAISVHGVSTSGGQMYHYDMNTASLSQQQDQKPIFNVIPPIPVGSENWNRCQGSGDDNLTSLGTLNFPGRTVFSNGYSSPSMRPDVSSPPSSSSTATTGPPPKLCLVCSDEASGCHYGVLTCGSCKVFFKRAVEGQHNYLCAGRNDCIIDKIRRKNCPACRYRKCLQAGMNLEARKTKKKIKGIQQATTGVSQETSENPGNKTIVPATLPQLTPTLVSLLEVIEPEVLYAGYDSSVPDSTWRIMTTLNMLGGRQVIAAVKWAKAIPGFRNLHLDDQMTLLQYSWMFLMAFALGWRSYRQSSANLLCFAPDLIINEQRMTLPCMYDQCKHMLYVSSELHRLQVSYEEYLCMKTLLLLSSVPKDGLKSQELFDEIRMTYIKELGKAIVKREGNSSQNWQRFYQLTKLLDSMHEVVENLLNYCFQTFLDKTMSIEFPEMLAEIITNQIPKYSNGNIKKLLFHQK
Sequence of Peroxisome proliferator-activated receptor gamma (Homo sapiens) (P37231 whole entry, looked up): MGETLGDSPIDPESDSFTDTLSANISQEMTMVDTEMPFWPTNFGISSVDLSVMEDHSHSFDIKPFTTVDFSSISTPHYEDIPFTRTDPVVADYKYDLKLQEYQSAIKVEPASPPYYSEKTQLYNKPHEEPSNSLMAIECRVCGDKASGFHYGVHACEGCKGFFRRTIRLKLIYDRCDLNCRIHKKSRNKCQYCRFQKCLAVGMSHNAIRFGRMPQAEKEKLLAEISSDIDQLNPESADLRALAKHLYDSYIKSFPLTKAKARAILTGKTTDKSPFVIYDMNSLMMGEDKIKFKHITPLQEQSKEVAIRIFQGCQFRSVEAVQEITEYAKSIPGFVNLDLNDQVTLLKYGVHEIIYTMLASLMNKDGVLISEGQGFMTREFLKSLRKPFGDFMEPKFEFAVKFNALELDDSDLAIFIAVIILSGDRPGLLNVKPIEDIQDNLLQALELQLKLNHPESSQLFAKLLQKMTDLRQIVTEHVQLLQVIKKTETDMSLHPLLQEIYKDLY

As for `O=C1OC2(c3cc(Br)c(O)c(Br)c3Oc3c2cc(Br)c(O)c3Br)c2c(Cl)c(Cl)c(Cl)c(Cl)c21`, the compound was called inactive in assay [1].
For the compound `COc1cc2c(c(OC)c1OC)-c1ccc(OC)c(=O)cc1[C@H](NC(C)=O)CC2`, in [2], the outcome was inactive.
In the case of `C[C@H](O)[C@@H]1C(=O)N2C(C(=O)O)=C(SCCN=CN)C[C@@H]12`, in [3], the Potency is greater than 20.6 µM. Further, the Potency result in [4], in [5], in assay [6], in [7], in assay [8] and in assay [9] was “inactive” in each case. The Potency entry in assay [10], in [11], in assay [12], in assay [13], in [14] and in [15] was “inactive” each time. Further, the Potency result in [16] and in assay [17] was “inactive” throughout.
Turning to `FC(F)(F)c1cc(CO[C@@H]2CCCN[C@H]2c2ccccc2)cc(C(F)(F)F)c1`, in [18], the call was inactive. For the same compound, the Potency entry in assay [19] was “inactive”. The Potency in [20] was 10 µM (active).
Take `CN1CCc2cc(O)c(O)cc2[C@H](c2ccccc2)C1`: the result in assay [18] was inactive. In [20], the Potency is 10 µM (active).
On to `Nc1ncnc2c1ncn2[C@@H]1O[C@@H](CO)[C@H](O)[C@@H]1O`, for which the Potency in assay [19] was 4.47 µM (active).
